# According to the supplement of paper PMC10338343:
# ± gives the standard deviation.
# System: MILI (PIWIL2) piRISC loaded with piRNA #1 (26 nt)
# Assay: pre-steady-state target cleavage rate (min^-1); guide: piRNA #1 5'p-UGAGGUAGUAGGUUGUAUAGUAUCCA; MIWI and MILI are mouse PIWI proteins and EfPiwi is from a freshwater sponge; tags in brackets are library labels; higher = faster piRNA-guided slicing of the target
# Conditions: auxiliary factor: 500 nM mouse GTSF1
# In short: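 A transcribed, DNA-blocked target RNA library […] was incubated at 33 °C for 0–8 or 0–960 min with 1 nM active affinity-purified piRISC carrying one synthetic guide, in HEPES–potassium acetate buffer with or without 500 nM GTSF1 partner protein. Uncleaved targets were then sequenced and normalised to depth and to weakly complementary targets. Data from three trials were pooled, with k3 capped at 0.0001 min^-1, and a burst-and-steady-state fit yielded the pre-steady-state cleavage rate.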
# 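Also: 1 nM active piRISC with 0.1 nM target library at 33 °C single turnover.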
row,Sequence,pre-steady-state target cleavage rate
1,GGAGACCUAUCUAUACAACCAACUACGUCA,0.00385 ± 0.0021
2,GGAGACCUUUCUAUACAACCAACUACCUCA,0.00462 ± 0.0029
3,GGAGACCUAUCUAUAGAACCUACAACCUCA,0.00275 ± 0.0025
4,GGAGACCUAUGAUGACAACCUACUACCUCA,0.00556 ± 0.0019
5,GGAGACCUAUCUAUACAAGCUACUAGCUCA,0.0812 ± 0.018
6,GGAGACCUUACUAUACAACCUUCUUCCUCA,0.00391 ± 0.0031
7,GGAGACCUAUGAUUACAUGCUACUACCUCA,0.00366 ± 0.0034
8,GGAGUGGAUACUAUACAUCCUACUUCCUCA,0.0127 ± 0.0032
9,GGAGACCUAUCUAUACAACCUACAACCACA,0.0576 ± 0.014
10,GGAGACCUAUGAUUGCAACCUACUACCUCA,0.00532 ± 0.003
11,GGAGACCUUAGUAUUCAACCUACUACCUCA,0.089 ± 0.011
12,GGAGACCUAUGAAUACAACCUACUACCUGA,0.00268 ± 0.0026
13,GGAGACCUAUGAAUACAACCUGCUACCUCA,0.00274 ± 0.0027
14,GGAGACCUUACUAUACAACCAACAACCUCA,0.00353 ± 0.0022
15,GGAGACCUUACUAAUGAACCUACUACCUCA,0.00805 ± 0.0017
16,GGAGACCUAUCUAUAGCAACCUACUACCUCA,0.0831 ± 0.016
17,GGAGACCUUACUAUACAACCUACUUCCUGA,0.0269 ± 0.0086
18,GGAGACCUAUCUAUACAUCCUACUACCACA,0.209 ± 0.025
19,GGAGACGAUAGUAUAGAACCUACUACCUCA,0.158 ± 0.013
20,GGAGACCUAUGAAAACAACCUACUACCUCA,0.0037 ± 0.0033

row,Sequence,pre-steady-state target cleavage rate
1,GGAGACCUAACUAAACAACCUACUACCUGA,0.0558 ± 0.021
2,GGAGAGGAUAGUAUAGAACCUACUACCUCA,0.0708 ± 0.012
3,GGAGACCUUACUAUACAACCUACCUACCUCA,0.148 ± 0.015
4,GGAGACCUAUGUAAACAACCUACAACCUCA,0.0135 ± 0.0041
5,GGAGACGAUACUUUAGAACCUACUACCUCA,0.16 ± 0.01
6,GGAGACCUAUGAAUUCAACCUACUACCUCA,0.00274 ± 0.0019
7,GGAGACCUAUGAUAACAAGCCUACUACCUCA,< 0.0001
8,GGAGACCUAUCUAUACAACCUACUACCACA,0.136 ± 0.019
9,GGAGACCUAUGUAUACAACGUACUACCUGA,0.00357 ± 0.0021
10,GGAGACCUAUGUAUGCAACCUACUACCUCA,0.0637 ± 0.0095
11,GGAGACCUUAGUUUACAACCUACUACCUCA,0.0381 ± 0.012
12,GGAGACCAUACUUUACAACCUACUACCACA,0.226 ± 0.023
13,GGAGACCUAUCUAUACAACCUACUUACCUCA,0.121 ± 0.015
14,GGAGACCUUACUAUACAACCUACUACCUUA,0.174 ± 0.019
15,GGAGUGGAUACAAUACAACCUACUUCCUCA,0.00975 ± 0.0031
16,GGAGUGGAUACUUAACAACCUACUACCUCA,0.157 ± 0.0088
17,GGAGACCUAUGAAUACAACCUACUAACUCA,0.00512 ± 0.0027
18,GGAGACCUUACUAAACAACCUAGUACCUCA,0.0259 ± 0.0068
19,GGAGACCUAUGAUUACAUCCUACUACCACA,0.0105 ± 0.0035
